Source: PubChem BioAssay AID1159580 (chemical genetic matrix, 2015)
Hit rate of the full screen: of about 5,500 compounds, about 2,000 (36%) were called active. Inconclusive results (about 18%) are left out. Rule as the data show it: active = normalized growth mostly below about 0.91 (no sharp cut-off); inconclusive = no clear call, values can overlap the other calls; inactive = mostly above about 0.92. Some of the results follow.

Experiment: chemical genetic growth profiling, strain panel (AID 1159580);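 also: tested at 20 µM; growth read once vehicle control cultures reached saturation at 30 °C; 1 = growth at the plate median or of vehicle wells; lower values mean less growth of the strain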
Conditions: growth OD

Measured: normalized growth

COP(=O)(NC(C)=O)SC (stereo unspecified)
inactive: S. cerevisiae deletion strains, locus YAL013W, strain DEP1, active compounds read low 1.01 | S. cerevisiae deletion strains, locus YBR021W, strain FUR4, active compounds read low 1 | S. cerevisiae deletion strains, locus YBR229C, strain ROT2, active compounds read low 1.01 | S. cerevisiae deletion strains, locus YCL029C, strain bik1, active compounds read low 1 | S. cerevisiae deletion strains, locus YDL035C, strain GPR1, active compounds read low 1.01 | S. cerevisiae deletion strains, locus YDL074C, strain BRE1, active compounds read low 1.04 | S. cerevisiae deletion strains, locus YDL101C, strain DUN1, active compounds read low 1.01 | S. cerevisiae deletion strains, locus YDL134C, strain PPH21, active compounds read low 1.01 | S. cerevisiae deletion strains, locus YDL185W, strain tfp1, active compounds read low 1 | S. cerevisiae deletion strains, locus YDL192W, strain arf1, active compounds read low 0.996 | S. cerevisiae deletion strains, locus YDR101C, strain arx1, active compounds read low 1 | S. cerevisiae deletion strains, locus YDR150W, strain NUM1, active compounds read low 0.997 | S. cerevisiae deletion strains, locus YDR162C, strain NBP2, active compounds read low 1.04 | S. cerevisiae deletion strains, locus YDR318W, strain mcm21, active compounds read low 0.996 | S. cerevisiae deletion strains, locus YDR388W, active compounds read low 0.983 | S. cerevisiae deletion strains, locus YDR502C, strain sam2, active compounds read low 0.996 | S. cerevisiae deletion strains, locus YEL061C, strain CIN8, active compounds read low 1 | S. cerevisiae deletion strains, locus YER110C, active compounds read low 0.994 | S. cerevisiae deletion strains, locus YER155C, strain BEM2, active compounds read low 1.01 | S. cerevisiae deletion strains, locus YER167W, strain BCK2, active compounds read low 0.989 | S. cerevisiae deletion strains, locus YGL078C, strain dbp3, active compounds read low 0.994 | S. cerevisiae deletion strains, locus YGL086W, strain mad1, active compounds read low 0.994 | S. cerevisiae deletion strains, locus YGL248W, strain PDE1, active compounds read low 1 | S. cerevisiae deletion strains, locus YGR078C, strain PAC10, active compounds read low 1.04 | S. cerevisiae deletion strains, locus YGR135W, strain pre9, active compounds read low 1 | S. cerevisiae deletion strains, locus YGR229C, strain SMI1, active compounds read low 1.04 | S. cerevisiae deletion strains, locus YGR252W, strain gcn5, active compounds read low 0.976 | S. cerevisiae deletion strains, locus YHR030C, strain SLT2, active compounds read low 1.01 | S. cerevisiae deletion strains, locus YHR079C, strain IRE1 (second series), active compounds read low 0.998 | S. cerevisiae deletion strains, locus YHR094C, strain hxt1, active compounds read low 0.991 | S. cerevisiae deletion strains, locus YHR129C, strain ARP1, active compounds read low 1.01 | S. cerevisiae deletion strains, locus YHR200W, strain rpn10, active compounds read low 1 | S. cerevisiae deletion strains, locus YIL066C, strain RNR3, active compounds read low 1.04 | S. cerevisiae deletion strains, locus YIL073C, strain SPO22, active compounds read low 1.03 | S. cerevisiae deletion strains, locus YIL125W, strain kgd1, active compounds read low 0.997 | S. cerevisiae deletion strains, locus YIR030C, strain dcg1, active compounds read low 1 | S. cerevisiae deletion strains, locus YJL095W, strain BCK1, active compounds read low 1.01 | S. cerevisiae deletion strains, locus YJL134W, strain LCB3, active compounds read low 1 | S. cerevisiae deletion strains, locus YJL168C, strain set2, active compounds read low 0.989 | S. cerevisiae deletion strains, locus YJL187C, strain SWE1 (second series), active compounds read low 1.01 | S. cerevisiae deletion strains, locus YJR043C, strain POL32, active compounds read low 1.02 | S. cerevisiae deletion strains, locus YJR075W, strain HOC1, active compounds read low 1.03 | S. cerevisiae deletion strains, locus YKL009W, strain mrt4, active compounds read low 1.01 | S. cerevisiae deletion strains, locus YKL068W, active compounds read low 1.01 | S. cerevisiae deletion strains, locus YKL085W, strain MDH1 (second series), active compounds read low 0.997 | S. cerevisiae deletion strains, locus YKL085W, strain MDH1, active compounds read low 0.997 | S. cerevisiae deletion strains, locus YKL190W, strain CNB1, active compounds read low 1.03 | S. cerevisiae deletion strains, locus YKR001C, strain vps1, active compounds read low 0.996 | S. cerevisiae deletion strains, locus YLR039C, strain RIC1, active compounds read low 1.05 | S. cerevisiae deletion strains, locus YLR058C, strain SHM2, active compounds read low 1.01 | S. cerevisiae deletion strains, locus YLR102C, strain apc9, active compounds read low 0.994 | S. cerevisiae deletion strains, locus YLR262C, strain YPT6, active compounds read low 1.02 | S. cerevisiae deletion strains, locus YLR268W, strain sec22, active compounds read low 0.999 | S. cerevisiae deletion strains, locus YLR330W, strain CHS5, active compounds read low 1.01 | S. cerevisiae deletion strains, locus YLR342W, strain FKS1 (second series), active compounds read low 1.01 | S. cerevisiae deletion strains, locus YLR371W, strain rom2, active compounds read low 1 | S. cerevisiae deletion strains, locus YLR418C, strain cdc73, active compounds read low 0.998 | S. cerevisiae deletion strains, locus YML016C, strain PPZ1, active compounds read low 1.01 | S. cerevisiae deletion strains, locus YML032C, strain rad52, active compounds read low 0.999 | S. cerevisiae deletion strains, locus YML124C, strain tub3, active compounds read low 0.997 | S. cerevisiae deletion strains, locus YMR078C, strain ctf18, active compounds read low 0.995 | S. cerevisiae deletion strains, locus YMR223W, strain ubp8, active compounds read low 1 | S. cerevisiae deletion strains, locus YMR263W, strain SAP30, active compounds read low 1.04 | S. cerevisiae deletion strains, locus YMR307W, strain GAS1, active compounds read low 1.05 | S. cerevisiae deletion strains, locus YNL067W, strain RPL9B, active compounds read low 1.03 | S. cerevisiae deletion strains, locus YNL128W, strain TEP1, active compounds read low 1.01 | S. cerevisiae deletion strains, locus YNL153C, strain GIM3, active compounds read low 1.02 | S. cerevisiae deletion strains, locus YNL233W, strain BNI4, active compounds read low 1.01 | S. cerevisiae deletion strains, locus YNL250W, strain rad50, active compounds read low 0.986 | S. cerevisiae deletion strains, locus YNL271C, strain bni1, active compounds read low 0.993 | S. cerevisiae deletion strains, locus YNL298W, strain CLA4, active compounds read low 0.995 | S. cerevisiae deletion strains, locus YNL307C, strain MCK1, active compounds read low 0.995 | S. cerevisiae deletion strains, locus YNL322C, strain KRE1, active compounds read low 1.01 | S. cerevisiae deletion strains, locus YNR052C, strain pop2, active compounds read low 0.998 | S. cerevisiae deletion strains, locus YOL006C, strain TOP1, active compounds read low 1.05 | S. cerevisiae deletion strains, locus YOL012C, strain htz1 0.88 | S. cerevisiae deletion strains, locus YOL147C, strain pex11, active compounds read low 0.988 | S. cerevisiae deletion strains, locus YOR061W, strain CKA2, active compounds read low 1.01 | S. cerevisiae deletion strains, locus YOR069W, strain VPS5, active compounds read low 1.01 | S. cerevisiae deletion strains, locus YOR136W, strain idh2, active compounds read low 1 | S. cerevisiae deletion strains, locus YOR144C, strain elg1, active compounds read low 0.995 | S. cerevisiae deletion strains, locus YOR184W, strain ser1, active compounds read low 1.01 | S. cerevisiae deletion strains, locus YOR316C, strain cot1, active compounds read low 0.999 | S. cerevisiae deletion strains, locus YPL055C, strain LGE1, active compounds read low 1.09 | S. cerevisiae deletion strains, locus YPL241C, strain CIN2, active compounds read low 1.01 | S. cerevisiae deletion strains, locus YPR119W, strain clb2, active compounds read low 0.993 | S. cerevisiae deletion strains, locus YPR141C, strain kar3, active compounds read low 0.994 | S. cerevisiae deletion strains, locus YPR163C, strain tif3, active compounds read low 0.998 | S. cerevisiae deletion strains, locus YPR167C, strain met16, active compounds read low 0.997 | S. cerevisiae deletion strains, strain wtn01, active compounds read low 0.993 | S. cerevisiae strains, strain wild type, active compounds read low 1.01
